The results in this text go back to PubChem BioAssay (NCI).

The nature of assay [1]: NCI Yeast Anticancer Drug Screen. Data for the rad50 strain (AID 155).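 Also: 0% = growth of vehicle-only cultures of the same strain.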 As to conditions: S. cerevisiae rad50 strain growth inhibition; at 50.0 µM; hits give high values. The method, boiled down: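 Genetically altered yeast (DNA repair pathway); compound treatment; growth inhibition vs vehicle ctrl.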
A short description of assay [2]: NCI Yeast Anticancer Drug Screen. Data for the mec2-1 strain (AID 157). As to conditions: S. cerevisiae mec2-1 strain, at 50.0 µM, hits give high values. Put shortly:
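Each compound was tested on mec2-1 yeast, a strain altered in DNA damage repair or cell cycle control. Growth inhibition is reported relative to vehicle.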

Assay [3] is described as follows: NCI Yeast Anticancer Drug Screen. Data for the sgs1 mgt1 strain (AID 161).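 Also: 0% = growth of cultures given vehicle only.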 As to conditions: S. cerevisiae sgs1 mgt1 strain, at 50.0 µM, hits give high values. The method, boiled down: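 Genetically altered yeast, compound exposure, growth inhibition relative to vehicle.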
Assay [4] in a line: NCI Yeast Anticancer Drug Screen. Data for the cln2 rad14 strain (AID 165).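 Also: 0% = growth equal to vehicle treated cultures.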 The settings on record: S. cerevisiae cln2 rad14 strain, at 50.0 µM, hits give high values. The method, boiled down:
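Test compounds were added to cln2 rad14 yeast cultures; inhibition of growth was then determined by comparison with vehicle treatment.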

Assay [5] can be described thus: NCI Yeast Anticancer Drug Screen. Data for the bub3 strain (AID 167). As to conditions: S. cerevisiae bub3 mutant strain, at 50.0 µM, hits give high values. Put shortly: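 Yeast carrying a defined mutation is treated with each compound, and growth is compared with that of vehicle-exposed cells to give inhibition.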
A short description of assay [6]: NCI Yeast Anticancer Drug Screen. Data for the mlh1 rad18 strain (AID 175). As to conditions: S. cerevisiae mlh1 rad18 strain growth inhibition; at 50.0 µM; hits give high values. The method, boiled down: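 Inhibition values reflect reduced growth of mutant yeast versus vehicle-treated controls following compound exposure; the mutations affect DNA damage repair.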

Compounds without any hit were thinned out: in the full panel of roughly 79,000, 15% have a hit. A number with no mark means an inactive call. Calls of active or inactive are those of the source. Rule as the data show it: active = growth inhibition above about 70%; inactive = the rest.

As to `CC(C)(C)NNC(=O)/C(=C/c1ccc(Oc2ccc(Cl)c(Cl)c2)cc1)NC(=O)c1ccccc1`, the growth inhibition in assay [1] is 7.45%; in assay [2], 1.1%; in assay [3], 2.1%; in assay [4], -4.2%; in assay [5], -1.6%; in assay [6] it was 16.1%.

Take `Cc1ccc(S(=O)(=O)OCC23CCC(C4CC42)C2CC23)cc1` (centres undefined): the growth inhibition in assay [1] is -21.9%; in assay [2] it was -28.5%; in assay [3] it was -14.8%; in assay [4], 4.2%; in assay [5], -10.1%; in assay [6], 10.4%.

`CCS(=O)(=O)/C=C/c1cccnc1`: the growth inhibition in assay [1] was 0.45%; in assay [2] it was -4.8%; in assay [3], -11.4%; in assay [4], -51.5%; in assay [5], 3.05%; in assay [6], 9.5%.

`CS(=O)(=O)/C=C/c1ccccc1`: the growth inhibition in assay [1] is -19.4%; in assay [2], -8.15%; in assay [3], -7.35%; in assay [4], 1.8%; in assay [5] it was -2.1%; in assay [6], 0.75%.

Consider `N#Cc1c2c(c(=O)n3c1[nH]c1ccccc13)CCC2`, for which the growth inhibition in assay [1] was -23.9%; in assay [2], 11.4%; in assay [3] it was -15.6%; in assay [4], -3.25%; in assay [5], -1.6%; in assay [6], -8.2%.

Consider `Cc1ccc(S(=O)(=O)Oc2ccccc2OS(=O)(=O)c2ccc(C)cc2)cc1`, for which the growth inhibition is 3.4% in assay [1]; 2.35% in assay [2]; -13.9% in assay [3]; -4.1% in assay [4]; -5% in assay [5]; 0.75% in assay [6].

In the case of `CC(C)/C=C(\C#N)C(=O)O`, the growth inhibition was -3.2% in assay [1]; -13.5% in assay [2]; -1.2% in assay [3]; -0.8% in assay [4]; -2.65% in assay [5]; 1.3% in assay [6].

As for `CC1CCCCNC1=S` (centres undefined), the growth inhibition is -6.95% in assay [1]; 19.6% in assay [2]; 19.9% in assay [3]; 6.6% in assay [4]; 17.8% in assay [5]; 27.1% in assay [6].

Turning to `Cc1nnc(N)s/c1=N/O`, the growth inhibition in assay [1] was 7.5%; in assay [2], 4.6%; in assay [3], 2.45%; in assay [4] it was -5.55%; in assay [5], 3.15%; in assay [6] it was -11.6%.

Take `CCCCC(O)(CCCC)CC(C)(C)C`: the growth inhibition was -3.3% in assay [1]; 1.6% in assay [2]; -9% in assay [3]; 18.7% in assay [4]; 2.65% in assay [5]; -1.35% in assay [6].

For `Cc1cc(C(F)(F)F)nc2nc3ccccc3n12`, the growth inhibition is 6.55% in assay [1]; -18.9% in assay [2]; -0.15% in assay [3]; -3.7% in assay [4]; -29.7% in assay [5]; 6.2% in assay [6].

Consider `Cc1nc2c(cc1C(=O)N/N=C/c1ccc([N+](=O)[O-])cc1)c(=O)n(C)c(=O)n2C`, for which the growth inhibition in assay [1] was -33.4%; in assay [2], -21.8%; in assay [3] it was -11.9%; in assay [4], -5.75%; in assay [5], -50.9%; in assay [6], 18.1%.

As for `CCOC(=O)C1C(c2cc(OC)c(OC)c(OC)c2)c2cc3c(cc2OC1(C)N1CCCC1)OCO3` (centres undefined), the growth inhibition in assay [1] was 7.15%; in assay [2] it was -0.45%; in assay [3], -12.3%; in assay [4], 20.5%; in assay [5] it was 1.55%; in assay [6], 22.1%.

As for `CCCCCCCCCCCCCCCCCC(=O)OCC(CO)OC(=O)CCCCCCCCCCCCCCCCC` (centres undefined), the growth inhibition in assay [1] is 4.45%; in assay [2], -9.65%; in assay [3], 7.3%; in assay [4], 6.95%; in assay [5], 34.1%; in assay [6], 29.7%.

In the case of `COc1ccc2nccc(N)c2c1`, the growth inhibition in assay [1] was 31.9%; in assay [2], -7.95%; in assay [3], 15.1%; in assay [4], 11.5%; in assay [5], -8.05%; in assay [6], 20.9%.

Regarding `[N-]=[N+]=N[Si](c1ccccc1)(c1ccccc1)c1ccccc1`, the growth inhibition in assay [1] was -17.1%; in assay [2] it was -11.4%; in assay [3], 2.35%; in assay [4] it was 7.6%; in assay [5], -7.7%; in assay [6] it was 7.25%.

Consider `O=S1(=O)CCCCC1C(O)(c1ccccc1)c1ccccc1` (centres undefined), for which the growth inhibition in assay [1] was 96% (active); in assay [2], 94.2% (active); in assay [3], 91.2% (active); in assay [4], 95.5% (active); in assay [5], 95.8% (active); in assay [6] it was 96% (active).

Turning to `Cc1ccc(C(C)[N+](=O)[O-])cc1` (centres undefined), the growth inhibition in assay [1] is 13.2%; in assay [2] it was 18.1%; in assay [3] it was 18.4%; in assay [4], -13.7%; in assay [5], 0.45%; in assay [6], 18.2%.

On to `CCc1cccc(C(C)(C)C)c1NC(=S)NC=C(C#N)C#N`, for which the growth inhibition in assay [1] was 27.9%; in assay [2], -11.6%; in assay [3], 36.8%; in assay [4] it was 26.8%; in assay [5], 17.6%; in assay [6], 45.8%.

For the compound `CC(C)c1ccccc1OC(=O)c1cccc(Br)c1`, the growth inhibition in assay [1] was -19%; in assay [2], -1.95%; in assay [3], 0.35%; in assay [4] it was -23.1%; in assay [5], 13.9%; in assay [6], 1.5%.

`CC1=CC(=O)C(C(C)C)=CC1=Nc1ccc(N(C)C)cc1`: the growth inhibition was -24.9% in assay [1]; -26.3% in assay [2]; -12.4% in assay [3]; -33% in assay [4]; 42.4% in assay [5]; -12.3% in assay [6].

As for `Cc1cc(=O)n(Cc2ccco2)c(=S)[nH]1`, the growth inhibition is 25.1% in assay [1]; -25.4% in assay [2]; 14.6% in assay [3]; 0.75% in assay [4]; -0.9% in assay [5]; -9% in assay [6].

For `CC(=O)Nc1ccc(/C=N\NC(=S)Nc2ccc(F)cc2)cc1`, the growth inhibition was -13.4% in assay [1]; -12.7% in assay [2]; -3.9% in assay [3]; -53.1% in assay [4]; 4.65% in assay [5]; -18.8% in assay [6].

In the case of `C=C(Br)CNCC(=C)Br`, the growth inhibition in assay [1] was 2.2%; in assay [2], 7.25%; in assay [3] it was 5%; in assay [4], 9.65%; in assay [5], 18.2%; in assay [6] it was -18.6%.

As to `CCc1nc(N)nc(N)c1-c1ccc(NCCN)c(N)c1`, the growth inhibition is 3.4% in assay [1]; 6.35% in assay [2]; 5.15% in assay [3]; -6.05% in assay [4]; 12.2% in assay [5]; 8.5% in assay [6].

As to `C=CCOC(=O)NC(CCC(=O)OC)C(=O)O` (centres undefined), the growth inhibition in assay [1] is -0.5%; in assay [2], -2.1%; in assay [3] it was -6.25%; in assay [4], -9.3%; in assay [5], -2.45%; in assay [6], -0.2%.

For `Cn1c(=O)c2c(ncn2CCSS(=O)(=O)O)n(C)c1=O`, the growth inhibition in assay [1] was -20.7%; in assay [2], -17.1%; in assay [3] it was 12.2%; in assay [4] it was -11.9%; in assay [5], -12%; in assay [6] it was -28.9%.

Turning to `O=c1[nH]nc(Cc2ccccc2)n1/N=C/c1cccnc1`, the growth inhibition was 28.8% in assay [1]; 30.9% in assay [2]; 37% in assay [3]; 35.7% in assay [4]; 30.2% in assay [5]; 45.6% in assay [6].

`CCOC(=O)NCC(=O)NCC(=O)NCC(N)=O`: the growth inhibition in assay [1] is -14.2%; in assay [2], -19.2%; in assay [3], -12.9%; in assay [4], -9.65%; in assay [5], -25.1%; in assay [6], 7.95%.

Consider `CC1CCc2c(nc(C#N)c(=N)n2O)C1` (centres undefined), for which the growth inhibition is 8.25% in assay [1]; -3.2% in assay [2]; 6.8% in assay [3]; -40.2% in assay [4]; -12.2% in assay [5]; -6.75% in assay [6].

In the case of `CN1C(=O)c2ccccc2C(O)(c2ccccc2)C1(O)c1ccccc1` (centres undefined), the growth inhibition in assay [1] is -6.3%; in assay [2] it was -20.9%; in assay [3], -26.7%; in assay [4], 12.2%; in assay [5] it was -12.2%; in assay [6] it was -38.9%.

As to `CC(C)=CCC1=C(OCC(=O)O)C(=O)c2ccccc2C1=O`, the growth inhibition is 30.9% in assay [1]; 1.45% in assay [2]; 12.8% in assay [3]; -2.7% in assay [4]; 20.1% in assay [5]; 23.1% in assay [6].

As to `CC(C)(C)C1=Cc2cc3cc(C(C)(C)C)[nH]c(=O)c3cc2S(=O)(=O)N1`, the growth inhibition in assay [1] was -23.2%; in assay [2], -22.6%; in assay [3] it was -14.4%; in assay [4] it was 3%; in assay [5], 5.4%; in assay [6], -20.9%.

Regarding `Cc1c2ccccc2c(CN(C)CC(=O)NCC(=O)NCC(=O)O)c2ccccc12`, the growth inhibition is 97.5% (active) in assay [1]; 97.7% (active) in assay [2]; 97.5% (active) in assay [3]; 97.5% (active) in assay [4]; 98.2% (active) in assay [5]; 98.5% (active) in assay [6].

`CCCC(CCC)=C1C(=O)N=C(N)NC1=O`: the growth inhibition was -6.45% in assay [1]; 4.9% in assay [2]; -2.7% in assay [3]; -9.05% in assay [4]; -7.35% in assay [5]; -16% in assay [6].

Take `C1=CC(=NN=P(c2ccccc2)(c2ccccc2)c2ccccc2)C=C1`: the growth inhibition in assay [1] was 21.7%; in assay [2], 7.9%; in assay [3], 20.3%; in assay [4], 19.9%; in assay [5], 18.7%; in assay [6], 13.5%.

With `CC(C)=C1CCC(CN2CCOCC2)C1=O` (centres undefined), the growth inhibition in assay [1] is 25.2%; in assay [2], 16.4%; in assay [3], 23.1%; in assay [4], 19.6%; in assay [5], -2.6%; in assay [6], 87% (active).

Turning to `O=C1CCC2=C(N1)C(=O)C=CC2=O`, the growth inhibition in assay [1] is 1.8%; in assay [2], 13.2%; in assay [3] it was -13.2%; in assay [4], -32%; in assay [5], -8.35%; in assay [6], 10.9%.

Consider `c1ccc(-c2nc(-c3ccccc3SSc3ccccc3-c3nc(-c4ccccc4)nn3-c3ccccc3)n(-c3ccccc3)n2)cc1`, for which the growth inhibition in assay [1] is -14.5%; in assay [2] it was -6.3%; in assay [3], 0.8%; in assay [4], 3.25%; in assay [5], -8.8%; in assay [6], 18.9%.
